Measured values: PubChem BioAssay AID2685 (National Center for Advancing Translational Sciences (NCATS), 2010)
Out of some 320,000 compounds screened, about 2,100 (0.66%) were called active. Roughly 53% stayed inconclusive and do not appear here. The call rests on the fitted dose curve; in most records, active means well fitted inhibition curve with a large enough effect in the signal ratio, with a control signal flat (not every such curve was filed as active); inconclusive means small, poorly fitted or top-dose-only effect, or effect the other way, or a change in a side signal; inactive means flat fitted curve, though single readings scatter; the % refers to the signal ratio. For the sample, actives were picked, then their nearest neighbours and some compounds at random.

assay: qHTS Assay for Lipid Storage Modulators in Drosophila S3 Cells; conditions: BODIPY lipid droplet fluorescence, 18-24 h, cells fed with added oleic acid; cell number change: measured here: cell count max response; series mostly up to 46.1 µM; lipid storage change, negative = inhibition: at the top concentration;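 on cell number change: cells counted by Cell Tracker Red CMTPX staining in the red channel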; on lipid storage change, negative = inhibition: on the % scale 0 is the no-effect control and ±100 the full control effect
Source text: NIH Molecular Libraries Probe Production Centers Network [MLPCN] NIH Chemical Genomics Center [NCGC] MLPCN Grant: 1 R03 MH085686-01 Assay Submitter (PI): Beller, Mathias; Max-Planck-Institut fur Biophysikalische Chemie NCGC Assay Overview: Storing lipids as a reservoir for energy or the anabolism of elementary metabolites is a common feature of probably all cells and is conserved from bacteria to humans. The universal cellular lipid storage organelle is the so-called lipid storage droplet (LD). Although ubiquitous, LDs share a simple structure composed of a hydrophobic core that harbors the storage lipids, which is shielded by a droplet-specific phospholipid monolayer to which proteins are attached. The current model of LD biogenesis involves an incorporation of the lipid core into the membrane leaflets of the endoplasmic reticulum (ER) followed by a subsequent budding-like maturation of a LD, which ultimately pinches off. Once released, LD volume can increase by localized lipogenesis or fusion of existing droplet. Storage lipids are re-mobilized enzymatically by lipase activity. Lipase regulation in the adipocyte is heavily studied and involves multiple components including catecholamine signaling, the LD-associated proteins Perilipin and comparative gene identification (CGI-58) and at least two lipases named hormone sensitive lipase (HSL) and adipocyte triglyceride lipase (ATGL). LD regulation outside of the adipocyte is poorly understood and only few components are known. However, there is an urgent need to learn more about ectopic fat depots as mislocalized storage of lipids, for example in the liver or muscle, is an eminent health problem associated with insulin resistance or the metabolic syndrome. We developed a laser-scanning cytometer assay to enable 1,536-well screening and combined the results of the small molecules screen with an RNAi database based on lipid storage.
Triacsin C (Sigma-Aldrich T-4540), an inhibitor of long-chain fatty acyl CoA synthetase that blocks synthesis of triglycerides, was used as a positive control for lipid under-storage. A total of 23 nL of compound solution of different concentrations were transferred to the assay plates using a Kalypsys pin tool equipped with a 1,536-pin array containing 10-nL slotted pins (FP1S10, 0.457-mm diameter, 50.8 mm long; V&P Scientific). One microliter of oleic acid (400 uM) was added, and the plate was lidded with stainless steel rubber gasket lined lids containing pinholes. […] Fluorescence was detected by excitation of the fluorophores with a 488-nm laser on an Acumen Explorer (TTP Lab Tech). The total intensity in channel 2 (500-530 nm) reflected lipid droplet accumulation. Cells were detected using channel 3 (575-640 nm) with 5-um width and 100-um depth filters. The ratio of the number of objects in PMT channel 2 over the number of objects in PMT channel 3 was also calculated. Percent activity was computed relative to an internal control (100% inhibited lipid droplet deposition due to the presence of 20 uM Triacsin C), which was added to 32 wells/plate.
Potency means the concentration at half of the fitted maximal effect.

Compound | lipid storage change, negative = inhibition | cell number change [%] | Potency | outcome
Cc1ccccc1NC(=S)NC(C)CCc1ccccc1 (stereo not drawn) | -12% (inactive) | -4.86 | – | –
N#Cc1cccc(NC(=O)COC(=O)CCc2ccc(S(=O)(=O)N3CCOCC3)cc2)c1 | 7.64% (inactive) | 0.933 | – | –
Cc1ccc(NC(=S)N2CCC(C(N)=O)(N3CCCCC3)CC2)c(C)c1 | -4.88% (inactive) | -4.08 | – | –
O=C1/C(=C/c2cccs2)Cc2ccccc21 | 2.15% (inactive) | 20.5 | – | –
O=c1c(Cc2c(F)cccc2Cl)c(O)ccn1C1CC1 | 14% (inactive) | 4.74 | – | –
CC(C)c1onc(C(=O)N2CCCCCC2)c1[N+](=O)[O-] | -5% (inactive) | -15.8 | – | –
CCCn1c(SCC(=O)Nc2nnc(C)s2)nnc1-c1ccoc1C | 9.42% (inactive) | -14 | – | –
CCC(=O)N(c1ccc(C(=O)O)cc1)c1nc(-c2ccc(OC)cc2)c(C)s1 | 1.19% (inactive) | -9.44 | – | –
Cc1ccc(S(=O)(=O)N2CCC(C(=O)OCC(=O)N3CC(=O)Nc4ccccc43)CC2)cc1 | -0.226% (inactive) | 8.87 | – | –
Cc1cccc([C@@H]2[C@@H]3C(=O)N(Cc4ccccc4)C(=O)[C@@H]3[C@]3(Cc4ccccc4)C(=O)N(c4ccc(C(F)(F)F)cc4)C(=O)N23)c1 | 21.6% (inactive) | 5.02 | – | –
Cc1csc(NC(=O)c2cnc3ccccc3n2)n1 | – | – | 1.64 µM (active) | –
O=C(O)CCC(=O)OCC1CCCCC1 | – | 6.49 | – | inactive
O=C(Cc1c(Cl)cccc1Cl)Nc1ccc(S(=O)(=O)Nc2ncccn2)cc1 | -17.5% (inactive) | 17.5 | – | –
COc1ccc2c(c1)CCC(C)N2C(=O)C(=O)c1c[nH]c2ccccc12 (stereo not drawn) | 13.6% (inactive) | – | – | –
O=[N+]([O-])c1cc([N+](=O)[O-])c(Oc2c(F)ccc(F)c2F)cc1NN1CCCCC1 | 27.8% (inactive) | -0.599 | – | –
O=C(NCCC1CCCCN1S(=O)(=O)c1ccccc1)C(=O)NC1CCCC1 (stereo not drawn) | 9.91% (inactive) | -1.87 | – | –
Cc1ccccc1NS(=O)(=O)c1ccc(C)c(C(=O)N2CCOCC2)c1 | 10.2% (inactive) | 1.29 | – | –
COc1ccccc1OCCNc1cc(N2CCCCC2)ccc1[N+](=O)[O-] | 7.35% (inactive) | 20.1 | – | –
Cc1ccc(N2CC(NC(=O)C(=O)c3c[nH]c4ccccc34)CC2=O)cc1C (stereo not drawn) | 1.15% (inactive) | 20.5 | – | –
O=C(Nc1cccc(-c2ccc(F)cc2)c1)C1CCCN(Cc2cccnc2)C1 (stereo not drawn) | -8.86% (inactive) | -21.8 | – | –
CCCCS(=O)(=O)N1CCCC(C(=O)NCCc2ccccc2)C1 (stereo not drawn) | -13.4% (inactive) | -7.87 | – | –
O=C(NCC1CC1)c1onc(CSc2nc3ccccc3[nH]2)c1C(=O)NCC1CC1 | – | -10.5 | 11.6 µM (active) | –
Cc1ccc(NC(=O)c2sccc2C)cc1[N+](=O)[O-] | – | 7.44 | 8.2 µM (active) | –
Clc1ccc(OCCCc2nc(-c3cccnc3)no2)c(Cl)c1 | – | -29.5 | 14.6 µM (active) | –
O=C(NCCOc1nc(N2CCCCC2)nc(N2CCOCC2)n1)Nc1ccccc1 | – | -5.19 | 0.731 µM (active) | –
COc1cc(C(=O)N2CCN(C)CC2)cc(OC)c1OC | – | -9.94 | – | inactive
O=C(COC(=O)c1ccc(Br)c(S(=O)(=O)N2CCOCC2)c1)NCC1CCCO1 (stereo not drawn) | – | -0.879 | 0.58 µM (active) | –
